Rows were chosen to be rich in hits. Some 13% of all compounds tested hit in one or more screens of this group.
HCV inh: qHTS Assay for Inhibitors of Hepatitis C Virus (HCV); Huh7.5.1 HCVcc-Cre infection, luciferase reporter, 44 h; Potency, µM (top dose mostly 41.8 µM), inactives show at the top dose activity change, negative = inhibition, actives largely listed as inhibitors; actives 3.4% (n = 340,000); note: potency is the fitted concentration of half-maximal effect
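Reporter virus HCVcc-Cre (~0.5 moi) infects cells exposed to compound; seeding density 1,000 cells/well with 4 h settling beforehand. Luminescence, 15 sec read, taken 44 h post-infection following a 15 min RT substrate incubation.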
HCMV antiviral: qHTS Assay for inhibitors of the human cytomegalovirus (HCMV); HFF cells, HCMV-luciferase reporter, 72 h; stronger effect = lower value; activity change, negative = inhibition, % at 57.5 µM; actives 4.5% (n = 410,000); AID 1259415, 2018; in the data active = activity change below about -60%; inconclusive = no clear call, values can overlap the other calls; inactive = above about -39%
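HFF cells seeded 16 h at 37C, treated with compounds, infected with luciferase-reporter HCMV at MOI 1 PFU/cell; luciferase read at 72 h post infection, normalized to buffer-only and Salinomycin controls.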
Pf growth 48h: Primary qHTS for delayed death inhibitors of the malarial parasite plastid, 48 hour incubation; P. falciparum luciferase growth in erythrocytes, 48 h; Potency, µM (series often up to 28.7 µM), for inactives: at the top dose activity change, negative = inhibition, actives largely listed as inhibitors; actives 5.9% (n = 310,000); AID 504832, 2011; note: potency is the fitted concentration of half-maximal effect
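A one-generation exposure of luciferase-tagged malaria parasites in RPMI 1640/Albumax erythrocyte culture, 37 C and 5% CO2. Inhibition is inferred from decreased luminescence after adding detection reagent.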
Pf growth 96h: Primary qHTS for delayed death inhibitors of the malarial parasite plastid, 96 hour incubation | AID 504834, 2011 | actives 6.9% (n = 320,000) | P. falciparum luciferase reporter growth, 96 h | Potency, µM (doses to about 28.7 µM), for inactives: at the highest dose activity change, negative = inhibition, usual class: inhibitors; note: potency is the fitted concentration of half-maximal effect
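Cell-based qHTS: luciferase-tagged P. falciparum in erythrocytes (2% hematocrit, 0.05% parasitemia final) incubated with compounds for 96 hours, 37 C, 5% CO2; luciferase detection reagent then added and luminescence measured.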
* marks the source's active call; other numbers are inactive results; ? = inconclusive; / = not tested or not shown; [ ] = another dose, or the depositor's remark. Unless noted, calls come from the whole dose curve; as a rule, active = well fitted inhibition curve with a large enough effect; inconclusive = small, poorly fitted or top-dose-only effect, or another doubt; inactive = no such curve, though single readings can be large or run the other way. % is set by controls: 0 for no effect and ±100 for the full control effect.

SMILES	HCV inh	HCMV antiviral	Pf growth 48h	Pf growth 96h
CC1CCN(C(=O)C2CCC(CNS(=O)(=O)c3cccc4cccnc34)CC2)CC1 (configuration not stated)	/	-20	/	9.3µM*
CC(C)n1c(SCC(=O)Nc2nc3c(s2)CCCC3)nc2c1c(=O)n(C)c(=O)n2C	-3%	-60*	?	-11%
CCOC(=O)c1c(NC(=O)C[n+]2ccc(Cc3ccccc3)cc2)sc(C)c1C	1.3µM*	-38	?	0%
CC1(c2ccc(Cl)cc2)CC(C)(C)N(C(=O)c2ccccc2)c2ccccc21 (configuration not stated)	/	-83*	/	/
O=C(NCc1cccs1)C1CCN(C(=O)N2CCOc3ccccc32)CC1	/	17	/	/
Cc1csc2nc(COC(=O)c3ccc(NC(=O)c4ccccc4Br)cc3)cc(=O)n12	/	-72*	/	/
CCc1ccccc1Nc1nc2ccccc2c2nncn12	/	17	/	/
Cc1cc2sc3ccc(C#CC4(O)CCCCC4)cc3c(=O)c2cc1C	-1%	-96*	/	/
Cc1nn2c(CN(C(=O)COc3ccccc3)c3ccccc3)nnc2c2ccccc12	15%	-68*	?	15%
O=C(N/N=C/c1ccc([N+](=O)[O-])o1)c1ccc(O)cc1	25µM*	-93*	1.7µM*	1µM*
CC(=O)c1ccc(NC(=O)CSc2cn(CC(=O)N3CCCCCC3)c3ccccc23)cc1	/	-9	/	/
COc1ccc(C(=O)Nc2ccc(Nc3ccccc3)cc2)cc1Br	8.9µM*	-33	/	/
CCn1ccc2cc(S(=O)(=O)N3CCC(C(=O)NCc4ccc(F)cc4)CC3)ccc21	/	-3	/	/
O=C(Nc1nnc(SCc2ccc(F)cc2)s1)C1CC(=O)N(Cc2ccccc2)C1 (configuration not stated)	2%	35	-14%	7.4µM*
Cc1cccc(C)c1NCc1nnc(SCC(=O)Nc2nc(-c3ccccc3)cs2)n1-c1ccccc1	8%	-32	4%	22%
CSc1cccc(NC(=O)C2CCN(S(=O)(=O)c3ccc4c(c3)CCCN4C(=O)C3CCC3)CC2)c1	/	-33	/	/
O=[N+]([O-])c1nn(-c2ccccc2)n(O)c1=NCCc1ccccc1	11µM*	-37	4.1µM*	-6%
Cc1cc(N(C(=O)c2ccco2)C(C(=O)NC2CCCCC2)c2ccccc2)ccc1-n1cnnn1 (configuration not stated)	2%	-1	9.3µM*	/
Cc1c(NC(=O)CN2C(=O)NC(C)(c3ccccc3Cl)C2=O)c(=O)n(-c2ccccc2)n1C (configuration not stated)	6%	/	24%	28%
CC1Oc2ccccc2C=C1/C=N/NC(=O)c1ccccc1 (configuration not stated)	?	44	2.9µM*	?
CCOc1ccccc1CN1CCNC(=O)C1CC(=O)NCCN1CCOC1=O (configuration not stated)	16%	-3	17%	3%
COc1ccc(-c2csc(NNC3=NCCCCC3)n2)cc1	?	20	12µM*	0%
COc1ccccc1Cn1c(C(C)C)nc2ccccc21	-9%	1	?	?
Cc1ccc(NC(=O)Cn2nnc(C(=O)Nc3ccc(C)c(C)c3)c2N)cc1	?	48	7%	9.3µM*
CCC(C)NC(=O)c1c(F)c(F)c(F)c(F)c1F (configuration not stated)	13%	-68*	-27%	-4%
SMILES	HCV inh	HCMV antiviral	Pf growth 48h	Pf growth 96h
CCOC(=O)c1sc2cccc(F)c2c1S(=O)(=O)N1CCN(c2cccc(Cl)c2)CC1	/	-9	/	/
O=Cc1c(Sc2ccccc2)nc2ccccn2c1=O	-8%	43	/	7.4µM*
CCc1ccc(C(=O)COC(=O)CNC(=O)c2ccc(N3C(=O)c4ccccc4C3=O)cc2)cc1	21%	17	36%	15µM*
CCCCNC(=O)c1cc2c(=O)n(CC)c3ccccc3c2s1	?	1	2%[0.00184 µM]	6.6µM*
COc1ccc(CC(=O)Nc2cc(-c3cn4cccnc4n3)ccc2OC)cc1	/	-11	/	/
O=C1C(c2ccc(C(F)(F)F)cc2)=C(Nc2ccc(Cl)cc2)c2ccccc21	/	7	/	/
CCCCCCCCn1c(N2CCN(c3cccc(Cl)c3)CC2)nc2c1c(=O)[nH]c(=O)n2C	-11%	87	/	-6%
CCN(CC(=O)Nc1ccc2c(c1)OCO2)Cc1nc2ccccc2c(=O)[nH]1	-14%	-100*	?	?
NNC(=O)CNC(c1ccccc1)c1cc(Br)ccc1NC(=O)c1cccc(Cl)c1 (configuration not stated)	-27%	-21	13µM*	?
COc1ccc(CCN2CCC(CNC(=O)c3cnn(-c4ccc(C)cc4)c3C3CCN(C(=O)OC(C)(C)C)CC3)CC2)cc1	/	0	/	/
Cc1ccc(C2(c3ccccc3)NC(=O)N(CC(=O)NC3(C#N)CCCC3)C2=O)cc1C (configuration not stated)	-10%	-92*	13µM*	?
O=C(NC1CCCCC1)C(c1ccncc1)n1c(=O)c(-c2cc3ccccc3[nH]2)nc2ccccc21 (configuration not stated)	/	24	/	/
Cc1ccc(C(=O)CCS(=O)(=O)c2ccc(F)cc2)cc1	?	-99*	0%	2%
CCOC(=O)C1CCCN(C(=O)c2ccc(C)c(NC(=O)C3=C(C)OCCS3)c2)C1 (configuration not stated)	-21%	-19	-6%	39%
COc1cccc(-c2sc3ccccc3c2-c2ccc(OCCN(C)C)cc2)c1	11µM*	-40	/	/
Cc1ccc(S(=O)(=O)C(c2ccccc2)c2c(C)noc2C)cc1 (configuration not stated)	-6%	-72*	-8%	-24%
COCCCNc1ncnc2c1cnn2-c1ccc(F)cc1	/	68	/	/
COc1ccc(Cl)cc1Nc1cc(C)nc2ncnn12	/	72	/	/
C=CCn1cc(C(=O)N2CCc3ccccc3C2)c(=O)c2cc(S(=O)(=O)N(CC)CC)ccc21	-3%	-67*	?	8%
COc1ccc(C(=O)c2ccc3oc(-c4ccc(OC)cc4)c(-c4ccc(O)cc4)c3c2)cc1	8.9µM*	-64*	/	/
CC(/C=N/NC(=O)c1nnn(-c2nonc2N)c1CN(C)C)=C\c1ccco1	-4%	?	?	-2%
COc1ccc(NC(=O)C2CCCN2c2nn3c(=O)cc(C)nc3s2)cc1 (configuration not stated)	11%	-5	25%	?
COc1ccc(CNC(=O)c2ccc3c(c2)N=C(C)c2c(C)ccc(C)c2S3)cc1	/	-6	/	/
COc1cc(OC)c(NC(=O)N2CCc3c(sc4c3CCCC4)C2c2ccccc2)cc1Cl (configuration not stated)	/	-19	/	/
CC(C)=CCN1CCNC(=O)C1CC(=O)NCc1nc(C)c(C)s1 (configuration not stated)	9%	-26	0%	2.3µM*
O=C(/C=C/c1ccccc1)NC(NC(=S)Nc1cccc(O)c1)C(Cl)(Cl)Cl (configuration not stated)	?	-21	?	-1%
COc1ccc(-c2sc3ccccc3c2C#CC2(O)CCCCC2)cc1	?	-16	?	0%
COc1cc(NC(=O)c2cc(-c3cccc(OC)c3)n[nH]2)cc(OC)c1	/	32	/	/
Cc1ccc(Oc2nnc(-c3ccccc3)c3ccccc23)cc1	35µM*	-37	-8%	0%
Cc1cccc(C(=O)c2c(N)sc3c2CCCC3)c1	?	30	?	15µM*

Screening results deposited in PubChem BioAssay by National Center for Advancing Translational Sciences (NCATS).
